From PubChem
An excerpt weighted towards active compounds, which were near 3.4% of everything screened.
FBW7 activator = activators of human E3 ligase FBW7; Q969H0; AlphaScreen FBW7–phospho-cyclin E peptide binding, activator screen; normalized activity (activation), % at 26.1 µM; hit rate 0.13% among 650,000; AID 1259310; in the data active = normalized activity above about 1.9%;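 note: purified mutant Fbw7 with reduced substrate affinity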
TEAD-YAP inh = TEAD-YAP interaction inhibition. AID 1259422. hit rate 1.4% among 640,000. inhibition, % at 9.12 µM. HEK-TIYL cells, TEAD-Gal4/YAP UAS-luciferase luminescence; in the data active = inhibition above about 32%;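 note: 0% = median of test compound wells and 100% = reference inhibitor wells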
MITF primary = blocks human microphthalmia-associated transcription factor; AID 1259374; O75030; inhibition, % at 2.6 µM; hit rate 0.91% among 650,000; AlphaScreen MITF homodimerization, bead proximity signal; in the data active = inhibition above about 50%;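 note: 0% = vehicle wells with protein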
GPR151 ag = activates the human receptor GPR151; activation, % at 11.2 µM; hit rate 1% among 650,000; AID 1508602; PathHunter beta-arrestin GPR151 cells, luminescence; in the data active = activation above about 4.9%;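 note: 0% = median of compound wells and 100% = cells with positive control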
GPR151 confirm = confirmation of human GPR151 activators. shares compounds with GPR151 ag. GPR151 PathHunter beta-arrestin cells, luminescence, 90 min; % of EA-reagent control over plate median. activation, % at 11.2 µM. 6,700 tested, under 10 active;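 active = mean percent activation across replicates above the confirmation screen cutoff of 4.91%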
GPR119 ag = GPR119 activation, counter-screen for GPR151 activators; hit rate 0.3% among 6,700; GPR119 PathHunter beta-arrestin cells, luminescence, 90 min; 0 = compound-well median, 100 = enzyme-acceptor control; shares compounds with GPR151 ag; activation, % at 11.2 µM;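 active = mean percent activation in the counterscreen above 29.09%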;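 note: counterscreen on off-target GPR119 to flag nonselective hits from the GPR151 activator screen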
Target sequence (Q8TDV5 whole entry, looked up): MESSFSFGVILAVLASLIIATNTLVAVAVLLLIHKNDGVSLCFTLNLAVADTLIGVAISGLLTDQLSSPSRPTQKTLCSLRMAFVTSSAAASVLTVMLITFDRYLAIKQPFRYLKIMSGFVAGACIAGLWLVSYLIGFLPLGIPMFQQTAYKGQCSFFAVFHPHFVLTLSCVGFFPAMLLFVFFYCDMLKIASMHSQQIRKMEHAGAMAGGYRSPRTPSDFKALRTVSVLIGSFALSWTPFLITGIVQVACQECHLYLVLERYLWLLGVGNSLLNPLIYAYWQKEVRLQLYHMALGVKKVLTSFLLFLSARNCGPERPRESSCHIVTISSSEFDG
* = called active by the depositor; nt = no result given; ! = a repeat was not active.

SMILES	FBW7 activator	TEAD-YAP inh	MITF primary	GPR151 ag	GPR151 confirm	GPR119 ag
CC1=C(C(=O)Nc2ccccc2)C(c2ccco2)C(C#N)=C(SCC(=O)Nc2ccc(F)cc2)N1 (stereo not given)	0	4	16	5.9*	0	14
O=C(CN1CC(c2ccccc2)CC1=O)NCC1Cc2cccc(-c3ncccn3)c2O1 (stereo not given)	0	-5	-4	0	nt	nt
S=C1Nc2ccccc2C2CC=NN12 (stereo not given)	0	4	5	5.7*	-1	-2
COc1ccc(CCNS(=O)(=O)c2ccc(S(=O)(=O)N3CCOCC3)cc2)cc1	0	5	5	5.6*	1	2
COc1ccc(C(=O)OCC(=O)c2ccc([N+](=O)[O-])cc2)cc1	0	5	1	0	nt	nt
CC1(C)Cc2c(sc3nc(-c4cc5ccccc5o4)n(N)c(=O)c23)CO1	0	-12	2	6.4*	0	-2
NC(=O)c1cc2cc(Br)ccc2oc1=Nc1ccc(F)cc1F	0	3	6	6.9*	1	11
CCCN1Cc2cccc(C(=O)O)c2C1=O	1	2	17	1	nt	nt
O=S(=O)(Nc1cc2c3c(oc2c2ccccc12)CCCC3)c1ccc(Br)cc1	0	1	-2	0	nt	nt
c1ccc(-n2nnnc2-c2ccc(-c3nnnn3-c3ccccc3)cc2)cc1	0	-4	10	0	nt	nt
COc1ccc([N+](=O)[O-])cc1N=Cc1cccc([N+](=O)[O-])c1	0	-3	4	-1	nt	nt
COCCCNc1ncnc2ccc(Br)cc12	0	29	2	1	nt	nt
COc1cc(-c2nc(Nc3ccc(OCc4ccccc4)cc3)c3ccccc3n2)cc(OC)c1OC	0	10	5	0	nt	nt
CC(NC(=O)c1cnccn1)c1nc(-c2ccc(Cl)cc2)n[nH]1 (stereo not given)	0	2	-1	8.1*	1	12
C=CCSc1nc2c(c(=O)[nH]c(=O)n2C)n1Cc1ccccc1Cl	0	-3	4	1	nt	nt
CCOC(=O)C1(CCc2ccccc2)CCN(Cc2cnc(C)s2)CC1	0	-5	-2	9.8*	0	-6
CC(NS(=O)(=O)c1ccc2c(c1)NC(=O)CC(=O)N2)c1ccccc1 (stereo not given)	0	-1	-7	8.3*	1	12
CCn1c(SCC(=O)Nc2nc(C)cs2)nc2c(c1=O)SCC2	0	11	-4	6.3*	0	1
O=[N+]([O-])c1cccc(CNc2cccc(F)c2)c1	0	5	6	11*	1	3
O=C(NCC(O)C(=O)N1CCOCC1)c1cc(Nc2ccc3[nH]ncc3c2)ccn1 (stereo not given)	0	4	0	-1	nt	nt
O=c1[nH]c2ccc(S(=O)(=O)NCCO)cc2[nH]1	0	3	2	-1	nt	nt
CCC(CC)NC(=O)COC(=O)c1cc(OC)c(OC)cc1[N+](=O)[O-]	0	5	-6	5.0*	0	2
COc1cccc(CC2=NOC(C(=O)NCC(C)(C)CO)C2)c1 (stereo not given)	0	1	0	0	nt	nt
O=C1CN(c2ccccc2NC(=O)C2(c3cccs3)CCCC2)CCN1	0	8	11	5.0*	0	7
Cc1cc(Cl)ccc1OCC(=O)Nc1ccc(Cl)cn1	0	-29	9	0	nt	nt
SMILES	FBW7 activator	TEAD-YAP inh	MITF primary	GPR151 ag	GPR151 confirm	GPR119 ag
Cc1ccc(C2=NS(=O)(=O)N(C)C(C(=O)NCc3ccccn3)=C2)cc1	0	6	12	6.9*	0	-9
Cc1ccc(C2C3=C(CC(C)(C)CC3=O)N(c3ccc(C)c(C)c3)C3=C2C(=O)CC(C)(C)C3)cc1	0	2	-9	4	nt	nt
C/C(=N\NC(=O)CNc1ccccc1C)c1ccc(C)cc1	0	2	-14	-1	nt	nt
Cc1cccc(-c2cnc(C)nc2C2CCCN(C(=O)CN(C)C)C2)c1 (stereo not given)	0	-1	-3	14*	1	-1
CSCCC(C)N1CCC(Oc2ccc(C(=O)NCc3ccncc3)cc2)CC1 (stereo not given)	0	6	6	5.0*	-1	7
Cc1sc(NC(=O)c2cc3ccccc3oc2=O)nc1-c1ccc(Br)cc1	0	-6	-2	7.4*	2	-2
Cc1cccc2c1[nH]c1nc(N/N=C\c3ccccc3O)nnc12	0	-5	12	5.0*	1	3
Nc1ccc(Oc2ccc(Br)cc2)cc1	0	2	11	11*	1	-5
O=C(c1ccc(S(=O)(=O)c2ccccc2)cc1)N1CCCN(C(=O)c2ccc(S(=O)(=O)c3ccccc3)cc2)CC1	0	-11	-9	0	nt	nt
O=C(c1cccc([N+](=O)[O-])c1)N1CCCc2ccccc21	0	-4	-1	5.0*	1	-1
CC(C)(C)C1CCc2c(sc3nc(Cc4ccccc4)[nH]c(=O)c23)C1 (stereo not given)	0	-1	4	0	nt	nt
O=C(CSc1nnc(NC(=O)Cc2ccc(F)cc2)s1)NCC1CCCO1 (stereo not given)	1	10	4	5.0*	0	11
CN(C)CC(=O)Nc1ccc(Br)cc1[N+](=O)[O-]	0	-9	-2	-1	nt	nt
CN(CCNC(=O)c1ccc(N2CCCC2=O)cc1)Cc1ccccc1	1	-1	9	0	nt	nt
O=C(Nc1cc2ccccc2cc1NC(=O)c1ccc(Cl)cc1)c1ccc(Cl)cc1	0	-4	2	5.6*	1	19
c1ccc(N2CCN(c3cc(Nc4ccc5c(c4)OCO5)ncn3)CC2)nc1	0	-15	8	0	nt	nt
COc1ccc(-n2cc(-c3cc4ccccc4oc3=O)[nH]c2=S)cc1	0	17	5	0	nt	nt
NC(=O)Cc1cn(-c2ccc(Nc3nccc4ccccc34)nn2)c2ccccc12	0	0	11	1	nt	nt
CCc1cc2c(SCC(=O)c3cccs3)ncnc2s1	0	-15	8	5.1*	-1	-13
O=C(NCc1ccccc1Cl)C1CCCN1S(=O)(=O)c1cccc2cccnc12 (stereo not given)	0	-18	14	1	nt	nt
COC(=O)C(CCSC)NC(=O)C1CCN(c2nc(C)c3ccccc3n2)CC1 (stereo not given)	0	7	19	-1	nt	nt
Cc1ccc(NC(=O)CCc2nnc3ccc(N4CCC(C)CC4)nn23)cc1	0	3	-24	5.0*	0	-5
O=C(Nc1ccc(-c2nc3cccnc3s2)cc1)c1ccccc1	0	-48	-3	-3	nt	nt
